Laboratory results taken from the supplement of paper PMC10849652.
About 7,900 targets were measured; listed, in parts, are those with a hit and a random draw of the rest. About 0.6% of all pairs of compound and target were hits.

Key:
Assay in all cases: log2 fold change, soluble protein after heating vs DMSO (PISA); higher = thermal stabilisation; K562 cells, 10 uM, 30 min; active = over 0.2 and 3.5 SD of the protein, either way, in both replicates (recomputed)
[1] = compound: COC1=CC=C(C=C1)CN2C=CC3=C2C=C(C=C3)C(=O)NO
How it was run: (§1)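 Thermal stability values are relative to control samples and come from duplicates. They are expressed as log2 fold changes. For measurement, K562 cells (2×10^6 cells/mL) received 10 μM compound for 30 min, and aliquots were heated for 3 min over 48°C-58°C, pooled, and extracted at 4°C in PBS with 0.5% NP-40. Soluble protein, the supernatant after 21,000xg for 90 min, was quantified by TMTpro 16plex LC-MS/MS with equalised channel sums.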

filanesib = compound: CON(C)C(=O)N1N=C(c2cc(F)ccc2F)S[C@@]1(CCCN)c1ccccc1 [filanesib]
How it was run: as §1

zotarolimus = compound: CO[C@H]1C[C@@H]2CC[C@@H](C)[C@@](O)(O2)C(=O)C(=O)N2CCCC[C@H]2C(=O)O[C@H]([C@H](C)C[C@@H]2CC[C@H](n3cnnn3)[C@H](OC)C2)CC(=O)[C@H](C)/C=C(\C)[C@@H](O)[C@@H](OC)C(=O)[C@H](C)C[C@H](C)/C=C/C=C/C=C/1C [zotarolimus]
How it was run: as §1

idasanutlin = compound: COc1cc(C(=O)O)ccc1NC(=O)[C@@H]1N[C@@H](CC(C)(C)C)[C@](C#N)(c2ccc(Cl)cc2F)[C@H]1c1cccc(Cl)c1F [idasanutlin]
How it was run: as §1

alisertib = compound: COc1cc(Nc2ncc3c(n2)-c2ccc(Cl)cc2C(c2c(F)cccc2OC)=NC3)ccc1C(=O)O [alisertib]
How it was run: as §1

[2] = compound: COc1cc2nc(-c3cc(F)ccc3O)nc(N[C@@H]3CNC[C@H]3C(C)(C)O)c2cc1OC
How it was run: as §1

gefitinib = compound: COc1cc2ncnc(Nc3ccc(F)c(Cl)c3)c2cc1OCCCN1CCOCC1 [gefitinib]
How it was run: as §1

[3] = compound: COc1cccc2cc(-c3nc([C@H]4CC[C@H](C(=O)O)CC4)n4ncnc(N)c34)[nH]c12
How it was run: as §1

lapatinib = compound: CS(=O)(=O)CCNCc1ccc(-c2ccc3ncnc(Nc4ccc(OCc5cccc(F)c5)c(Cl)c4)c3c2)o1 [lapatinib]
How it was run: as §1

pictilisib = compound: CS(=O)(=O)N1CCN(Cc2cc3nc(-c4cccc5[nH]ncc45)nc(N4CCOCC4)c3s2)CC1 [pictilisib]
How it was run: as §1

[4] = compound: CS(=O)(=O)c1ccc(-c2cnc(N)c(C(=O)Nc3ccccc3)n2)cc1
How it was run: as §1

crizotinib = compound: C[C@@H](Oc1cc(-c2cnn(C3CCNCC3)c2)cnc1N)c1c(Cl)ccc(F)c1Cl [crizotinib]
How it was run: as §1

[5] = compound: C[C@@H]1COCCN1C2=NC(=NC(=C2)C3(CC3)S(=O)(=O)C)C4=C5C=CNC5=CC=C4
How it was run: as §1

[6] = compound: C[C@H](C1=CC=C(C=C1)C(=O)NC2=C3C=CNC3=NC=C2)N
How it was run: as §1

duvelisib = compound: C[C@H](Nc1ncnc2nc[nH]c12)c1cc2cccc(Cl)c2c(=O)n1-c1ccccc1 [duvelisib]
How it was run: as §1

gandotinib = compound: Cc1cc(Nc2cc(CN3CCOCC3)c3nc(C)c(Cc4ccc(Cl)cc4F)n3n2)n[nH]1 [gandotinib]
How it was run: as §1

tozasertib = compound: Cc1cc(Nc2cc(N3CCN(C)CC3)nc(Sc3ccc(NC(=O)C4CC4)cc3)n2)n[nH]1 [tozasertib]
How it was run: as §1

[7] = compound: Cc1cc(SCc2sc(-c3ccc(C(F)(F)F)cc3)nc2C)ccc1OCC(=O)O
How it was run: as §1

doramapimod = compound: Cc1ccc(-n2nc(C(C)(C)C)cc2NC(=O)Nc2ccc(OCCN3CCOCC3)c3ccccc23)cc1 [doramapimod]
How it was run: as §1

ispinesib = compound: Cc1ccc(C(=O)N(CCCN)[C@@H](c2nc3cc(Cl)ccc3c(=O)n2Cc2ccccc2)C(C)C)cc1 [ispinesib]
How it was run: as §1

Measured: log2 fold change

GEMIN6 (UniProt Q8WXD5)
Sequence of UniProt Q8WXD5 (Q8WXD5 whole entry, looked up): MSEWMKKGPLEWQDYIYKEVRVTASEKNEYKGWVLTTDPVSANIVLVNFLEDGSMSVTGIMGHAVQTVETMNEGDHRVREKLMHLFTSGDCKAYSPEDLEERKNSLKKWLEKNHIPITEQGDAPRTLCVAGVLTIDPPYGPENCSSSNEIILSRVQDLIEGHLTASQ
inactive: [1] 0.001 | filanesib 0.005 | zotarolimus 0.154 | idasanutlin 0.071 | alisertib -0.019 | [2] 0.006 | gefitinib -0.003 | [3] 0.096 | lapatinib -0.077 | pictilisib 0.064 | [4] -0.076 | crizotinib -0.055 | [5] 0.097 | [6] 0.091 | duvelisib 0.088 | gandotinib 0.034 | tozasertib -0.028 | [7] 0.034 | doramapimod -0.016 | ispinesib -0.017

GLUL (UniProt P15104)
Sequence of UniProt P15104 (P15104 whole entry, looked up): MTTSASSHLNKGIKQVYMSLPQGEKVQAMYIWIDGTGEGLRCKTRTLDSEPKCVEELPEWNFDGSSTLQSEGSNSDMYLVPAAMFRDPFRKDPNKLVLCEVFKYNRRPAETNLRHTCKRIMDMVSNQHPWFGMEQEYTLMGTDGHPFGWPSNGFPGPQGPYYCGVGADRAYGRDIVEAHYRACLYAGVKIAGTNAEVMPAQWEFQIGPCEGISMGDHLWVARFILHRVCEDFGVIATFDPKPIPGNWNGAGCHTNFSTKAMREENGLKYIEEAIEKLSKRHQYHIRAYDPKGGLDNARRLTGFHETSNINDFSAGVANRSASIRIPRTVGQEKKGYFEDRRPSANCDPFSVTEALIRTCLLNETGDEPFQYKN
active: [3] -0.225 | [5] -0.267
inactive: [1] 0.11 | filanesib 0.002 | zotarolimus -0.154 | idasanutlin 0.032 | alisertib -0.013 | [2] -0.061 | gefitinib 0.01 | lapatinib -0.032 | pictilisib -0.001 | [4] -0.07 | crizotinib 0.008 | [6] 0.062 | duvelisib 0.035 | gandotinib -0.014 | tozasertib -0.014 | [7] -0.047 | doramapimod -0.126 | ispinesib 0.005

HAT1 (UniProt O14929)
Sequence of UniProt O14929 (O14929 whole entry, looked up): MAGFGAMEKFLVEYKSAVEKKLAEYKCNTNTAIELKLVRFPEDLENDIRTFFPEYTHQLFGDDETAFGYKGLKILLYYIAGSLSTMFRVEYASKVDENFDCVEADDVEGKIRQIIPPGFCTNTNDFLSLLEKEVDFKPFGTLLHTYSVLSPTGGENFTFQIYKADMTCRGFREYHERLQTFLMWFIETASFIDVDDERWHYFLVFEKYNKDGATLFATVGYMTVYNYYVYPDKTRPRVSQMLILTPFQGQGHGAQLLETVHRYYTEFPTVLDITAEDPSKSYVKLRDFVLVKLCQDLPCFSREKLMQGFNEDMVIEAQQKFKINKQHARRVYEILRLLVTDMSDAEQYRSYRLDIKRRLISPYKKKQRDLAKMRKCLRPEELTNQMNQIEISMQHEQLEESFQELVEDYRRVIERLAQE
inactive: [1] 0.14 | filanesib -0.049 | zotarolimus 0.075 | idasanutlin 0.055 | alisertib 0.019 | [2] 0.066 | gefitinib 0.008 | [3] -0.014 | lapatinib -0.002 | pictilisib -0.076 | [4] -0.011 | crizotinib 0.013 | [5] 0.007 | [6] -0.225 | duvelisib -0.031 | gandotinib 0.019 | tozasertib 0.024 | [7] 0.033 | doramapimod -0.04 | ispinesib 0.135

IGF2BP2 (UniProt Q9Y6M1)
inactive: [1] -0.111 | filanesib 0.301 | zotarolimus 0.104 | idasanutlin 0.136 | alisertib -0.103 | [2] -0.105 | gefitinib 0.007 | [3] -0.113 | lapatinib 0.046 | pictilisib -0.043 | [4] 0.009 | crizotinib -0.062 | [5] -0.186 | duvelisib -0.161 | gandotinib 0.139 | tozasertib 0.012 | [7] 0.158 | doramapimod 0.288 | ispinesib -0.182
active: [6] 0.531

HECTD1 (UniProt Q9ULT8)
Sequence of UniProt Q9ULT8 (Q9ULT8 whole entry, looked up): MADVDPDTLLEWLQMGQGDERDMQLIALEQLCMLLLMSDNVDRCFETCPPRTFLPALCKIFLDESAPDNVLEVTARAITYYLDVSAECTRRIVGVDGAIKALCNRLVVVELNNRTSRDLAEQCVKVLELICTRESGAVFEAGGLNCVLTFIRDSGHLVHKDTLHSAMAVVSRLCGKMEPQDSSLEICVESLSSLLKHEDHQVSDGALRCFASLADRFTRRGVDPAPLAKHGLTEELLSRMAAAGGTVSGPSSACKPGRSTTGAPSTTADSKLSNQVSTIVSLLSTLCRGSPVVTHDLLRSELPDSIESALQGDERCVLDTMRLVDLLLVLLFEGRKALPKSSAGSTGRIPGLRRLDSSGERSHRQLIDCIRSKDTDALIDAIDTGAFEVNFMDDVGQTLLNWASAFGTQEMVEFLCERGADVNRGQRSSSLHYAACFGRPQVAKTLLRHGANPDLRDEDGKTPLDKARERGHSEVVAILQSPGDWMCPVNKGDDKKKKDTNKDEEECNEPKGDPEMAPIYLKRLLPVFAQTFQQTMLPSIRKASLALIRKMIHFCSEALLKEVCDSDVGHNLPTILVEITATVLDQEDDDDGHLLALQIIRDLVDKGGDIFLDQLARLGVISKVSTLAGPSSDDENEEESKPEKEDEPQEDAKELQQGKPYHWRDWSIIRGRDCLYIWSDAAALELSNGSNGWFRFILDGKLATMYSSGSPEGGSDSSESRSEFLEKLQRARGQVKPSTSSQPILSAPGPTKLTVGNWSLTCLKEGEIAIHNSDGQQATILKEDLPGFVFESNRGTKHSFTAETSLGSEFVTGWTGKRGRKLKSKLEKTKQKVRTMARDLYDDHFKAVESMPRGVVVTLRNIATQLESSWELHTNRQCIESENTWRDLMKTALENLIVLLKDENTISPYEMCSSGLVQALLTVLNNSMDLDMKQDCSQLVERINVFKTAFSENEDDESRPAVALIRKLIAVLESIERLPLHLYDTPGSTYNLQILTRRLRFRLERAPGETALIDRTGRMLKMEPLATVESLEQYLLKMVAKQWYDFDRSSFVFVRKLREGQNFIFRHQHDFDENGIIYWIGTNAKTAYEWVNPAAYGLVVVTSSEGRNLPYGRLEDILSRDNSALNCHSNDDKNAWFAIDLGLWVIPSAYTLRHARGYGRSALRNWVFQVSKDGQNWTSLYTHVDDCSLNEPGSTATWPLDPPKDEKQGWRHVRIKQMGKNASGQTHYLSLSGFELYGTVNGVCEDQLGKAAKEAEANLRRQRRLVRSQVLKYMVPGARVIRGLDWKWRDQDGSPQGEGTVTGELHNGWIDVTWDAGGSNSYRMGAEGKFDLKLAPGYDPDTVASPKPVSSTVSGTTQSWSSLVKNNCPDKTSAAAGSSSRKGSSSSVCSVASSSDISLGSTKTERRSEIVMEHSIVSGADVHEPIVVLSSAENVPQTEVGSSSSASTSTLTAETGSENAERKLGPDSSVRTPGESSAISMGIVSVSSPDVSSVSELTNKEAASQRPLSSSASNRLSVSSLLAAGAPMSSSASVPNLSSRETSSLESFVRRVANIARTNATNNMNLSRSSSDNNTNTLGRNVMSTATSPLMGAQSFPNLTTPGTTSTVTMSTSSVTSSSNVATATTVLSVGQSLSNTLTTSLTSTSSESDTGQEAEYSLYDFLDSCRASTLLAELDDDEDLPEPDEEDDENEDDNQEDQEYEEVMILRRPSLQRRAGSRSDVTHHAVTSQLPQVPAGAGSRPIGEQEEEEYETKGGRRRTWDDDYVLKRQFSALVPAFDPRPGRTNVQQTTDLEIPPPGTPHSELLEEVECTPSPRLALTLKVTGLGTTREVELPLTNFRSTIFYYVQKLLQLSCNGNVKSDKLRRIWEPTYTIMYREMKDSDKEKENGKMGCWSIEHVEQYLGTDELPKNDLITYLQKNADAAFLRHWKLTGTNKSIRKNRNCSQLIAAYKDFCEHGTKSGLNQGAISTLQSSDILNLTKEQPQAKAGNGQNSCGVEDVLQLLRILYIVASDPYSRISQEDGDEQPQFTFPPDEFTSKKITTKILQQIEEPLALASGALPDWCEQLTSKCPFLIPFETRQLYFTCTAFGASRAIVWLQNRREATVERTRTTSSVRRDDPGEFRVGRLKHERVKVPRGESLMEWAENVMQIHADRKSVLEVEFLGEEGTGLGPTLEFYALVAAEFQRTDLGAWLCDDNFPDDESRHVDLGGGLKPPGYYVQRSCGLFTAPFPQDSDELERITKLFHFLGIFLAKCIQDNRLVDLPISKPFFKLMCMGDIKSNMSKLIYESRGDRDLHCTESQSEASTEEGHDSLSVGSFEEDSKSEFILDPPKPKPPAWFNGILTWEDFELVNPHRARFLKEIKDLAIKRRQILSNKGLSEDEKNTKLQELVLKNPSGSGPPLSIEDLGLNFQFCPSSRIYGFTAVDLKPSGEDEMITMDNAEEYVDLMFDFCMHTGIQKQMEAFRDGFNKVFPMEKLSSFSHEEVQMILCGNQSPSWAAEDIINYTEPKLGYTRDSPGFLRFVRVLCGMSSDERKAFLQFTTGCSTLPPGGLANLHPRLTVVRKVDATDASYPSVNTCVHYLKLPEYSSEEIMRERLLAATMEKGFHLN
inactive: [1] -0.039 | filanesib 0.091 | zotarolimus 0.023 | idasanutlin 0.047 | alisertib 0.087 | [2] -0.04 | gefitinib -0.016 | [3] -0.132 | lapatinib 0.096 | pictilisib 0.02 | [4] -0.034 | crizotinib 0.084 | [5] 0.129 | [6] 0.072 | duvelisib -0.091 | gandotinib -0.062 | tozasertib 0.002 | [7] 0.06 | doramapimod -0.062 | ispinesib -0.126

HNRNPUL2 (UniProt Q1KMD3)
inactive: [1] -0.012 | filanesib 0.156 | zotarolimus -0.015 | idasanutlin 0.083 | alisertib -0.026 | [2] 0.105 | gefitinib -0.02 | [3] 0.005 | lapatinib -0.018 | pictilisib 0.035 | [4] -0.092 | crizotinib -0.033 | [5] -0.05 | [6] 0.123 | duvelisib -0.096 | gandotinib -0.005 | tozasertib -0.058 | [7] 0.015 | doramapimod 0.041 | ispinesib 0.004

HEATR5B (UniProt Q9P2D3)
inactive: [1] -0.006 | filanesib -0.005 | zotarolimus -0.071 | idasanutlin 0 | alisertib 0.006 | [2] 0.039 | gefitinib -0.045 | [3] 0.033 | lapatinib 0.018 | pictilisib -0.065 | [4] 0.055 | crizotinib -0.058 | [5] -0.11 | [6] 0.103 | duvelisib -0.026 | gandotinib -0.039 | tozasertib -0.019 | [7] 0.036 | doramapimod -0.015 | ispinesib -0.021

HADHA (UniProt P40939)
inactive: [1] 0.267 | filanesib 0.082 | zotarolimus 0.081 | idasanutlin -0.321 | alisertib -0.035 | [2] 0.155 | gefitinib 0.209 | [3] -0.088 | lapatinib 0.148 | pictilisib 0.425 | [4] -0.058 | crizotinib 0.079 | [5] 0.068 | [6] -0.017 | duvelisib 0.201 | gandotinib 0.086 | tozasertib -0.154 | [7] 0.154 | doramapimod 0.176 | ispinesib 0.171

HP1BP3 (UniProt Q5SSJ5)
inactive: [1] 0.041 | filanesib 0.145 | zotarolimus -0.003 | idasanutlin 0.095 | alisertib -0.069 | [2] -0.053 | gefitinib 0.154 | [3] -0.024 | lapatinib 0.044 | pictilisib 0.04 | [4] 0.002 | crizotinib -0.121 | [5] -0.013 | [6] 0.163 | duvelisib -0.097 | gandotinib 0.039 | tozasertib -0.011 | [7] 0.121 | doramapimod 0.035 | ispinesib -0.079

GTF2B (UniProt Q00403)
Sequence of UniProt Q00403 (Q00403 whole entry, looked up): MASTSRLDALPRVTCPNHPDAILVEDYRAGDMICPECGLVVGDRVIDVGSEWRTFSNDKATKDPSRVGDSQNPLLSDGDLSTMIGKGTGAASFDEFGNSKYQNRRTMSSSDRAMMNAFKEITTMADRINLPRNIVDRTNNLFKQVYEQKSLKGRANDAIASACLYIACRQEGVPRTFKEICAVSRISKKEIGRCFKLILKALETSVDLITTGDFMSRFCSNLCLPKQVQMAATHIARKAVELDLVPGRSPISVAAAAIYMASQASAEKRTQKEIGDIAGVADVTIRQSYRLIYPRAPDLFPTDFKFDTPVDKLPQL
inactive: [1] 0.046 | filanesib -0.018 | zotarolimus 0.054 | idasanutlin -0.085 | alisertib -0.037 | [2] -0.001 | gefitinib 0.02 | [3] -0.006 | lapatinib -0.047 | pictilisib -0.025 | [4] -0.007 | crizotinib -0.044 | [5] 0.115 | [6] 0.001 | duvelisib 0.121 | gandotinib -0.146 | tozasertib 0.102 | [7] 0.127 | doramapimod -0.044 | ispinesib -0.091

IFT80 isoform 3 (UniProt Q9P2H3)
inactive: [1] -0.128 | filanesib -0.043 | zotarolimus 0.003 | idasanutlin -0.066 | alisertib -0.039 | [2] 0.01 | gefitinib -0.07 | [3] 0.04 | lapatinib -0.038 | pictilisib 0.034 | [4] -0.019 | crizotinib -0.01 | [5] 0.069 | [6] -0.031 | duvelisib 0.057 | gandotinib 0.053 | tozasertib -0.071 | [7] 0.05 | doramapimod 0.069 | ispinesib -0.051

HBZ (UniProt P02008)
Sequence of UniProt P02008 (P02008 whole entry, looked up): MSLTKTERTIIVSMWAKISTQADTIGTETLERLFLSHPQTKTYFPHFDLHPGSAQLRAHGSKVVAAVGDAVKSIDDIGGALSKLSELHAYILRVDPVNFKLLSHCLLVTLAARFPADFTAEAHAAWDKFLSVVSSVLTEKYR
inactive: [1] 0.012 | filanesib -0.003 | zotarolimus 0.035 | idasanutlin 0.045 | alisertib -0.077 | [2] -0.055 | gefitinib 0.003 | [3] 0.093 | lapatinib 0.007 | pictilisib -0.006 | [4] 0.017 | crizotinib 0.09 | [5] 0.174 | [6] -0.067 | duvelisib 0.045 | gandotinib 0.084 | tozasertib -0.005 | [7] 0.014 | doramapimod -0.005 | ispinesib 0.21

IFRD1 (UniProt O00458)
Sequence of UniProt O00458 (O00458 whole entry, looked up): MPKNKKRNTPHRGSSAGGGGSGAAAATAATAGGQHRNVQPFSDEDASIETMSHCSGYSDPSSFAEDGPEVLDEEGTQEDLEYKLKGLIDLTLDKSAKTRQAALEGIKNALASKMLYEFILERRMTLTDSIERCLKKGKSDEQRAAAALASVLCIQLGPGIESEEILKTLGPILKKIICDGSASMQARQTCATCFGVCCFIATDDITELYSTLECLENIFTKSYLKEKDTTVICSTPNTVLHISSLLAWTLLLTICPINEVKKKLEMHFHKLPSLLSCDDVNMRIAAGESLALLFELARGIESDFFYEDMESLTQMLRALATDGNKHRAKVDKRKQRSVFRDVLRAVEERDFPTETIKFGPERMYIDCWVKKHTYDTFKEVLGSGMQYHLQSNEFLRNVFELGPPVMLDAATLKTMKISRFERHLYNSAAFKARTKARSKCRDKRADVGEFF
active: [5] 0.37
inactive: [1] -0.07 | filanesib -0.017 | zotarolimus 0.071 | idasanutlin -0.042 | alisertib -0.008 | [2] -0.25 | gefitinib 0.199 | [3] 0.253 | lapatinib 0.069 | pictilisib 0.214 | [4] 0.347 | crizotinib 0.004 | [6] 0.013 | duvelisib 0.002 | gandotinib 0.104 | tozasertib 0.035 | [7] -0.003 | doramapimod 0 | ispinesib -0.006

HPCAL1 (UniProt P37235)
inactive: [1] -0.085 | filanesib -0.128 | zotarolimus -0.017 | idasanutlin -0.062 | alisertib 0.002 | [2] -0.012 | gefitinib -0.021 | [3] 0.06 | lapatinib -0.027 | pictilisib 0.013 | [4] 0.015 | crizotinib 0.011 | [5] 0.08 | [6] -0.047 | duvelisib 0.032 | gandotinib -0.033 | tozasertib 0.024 | [7] -0.014 | doramapimod -0.027 | ispinesib -0.054

GSTO1 (UniProt P78417)
Sequence of UniProt P78417 (P78417 whole entry, looked up): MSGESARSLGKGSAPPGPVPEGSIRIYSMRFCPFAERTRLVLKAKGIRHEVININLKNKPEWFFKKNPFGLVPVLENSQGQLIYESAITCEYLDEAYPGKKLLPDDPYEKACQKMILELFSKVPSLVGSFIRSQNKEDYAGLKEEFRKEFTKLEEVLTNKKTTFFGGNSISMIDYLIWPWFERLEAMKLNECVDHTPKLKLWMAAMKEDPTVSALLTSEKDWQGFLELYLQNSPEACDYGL
inactive: [1] -0.015 | filanesib -0.031 | zotarolimus -0.017 | idasanutlin -0.037 | alisertib -0.063 | [2] -0.048 | gefitinib -0.001 | [3] 0.021 | lapatinib 0.02 | pictilisib -0.033 | [4] 0.047 | crizotinib 0 | [5] 0.013 | [6] -0.072 | duvelisib 0.064 | gandotinib -0.017 | tozasertib -0.01 | [7] 0 | doramapimod -0.02 | ispinesib 0.036
